Results reported in PubChem BioAssay (NCI).
About 83,000 compounds went through this panel and 20% of them were active in at least one assay; those are over-represented in the sample as a whole.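 Cells were grown in 96-well plates and exposed to the test compound at a single concentration for 48 hours; results are reported as percent growth, with values below 10 considered active.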 Values without a mark were called inactive. The source made the active and inactive calls.

Tested on: MDA-MB-468 breast
Experiment: NCI-60 one-dose screen, 48 h (100 = growth as untreated, 0 = no growth, -100 = all killed)
Details: 10 µM unless noted

Compound | growth
Nc1ccn(C2CC(O)C(CO)O2)c(=O)n1 (stereo not drawn) | 103%
NC1=CC(=O)C(=O)c2ccccc21 | 86.8%
C/C(Cc1ccccc1)=N\O | 106%
CCN(CC)CCOc1ccc(/C(=C(\C)c2ccc(Cl)cc2)c2ccc(Cl)cc2)cc1 | 70.6%
C=CCn1c(-c2nc3ccc(C(=C(C#N)C#N)c4ccccc4)cc3[nH]2)cc2cc(Br)ccc21 | 42.6%
C=C1CC[C@@H]2[C@](C)(COC(C)=O)[C@H](OC(C)=O)CC[C@@]2(C)[C@@H]1CC(Nc1ccc(S(=O)(=O)Nc2ncccn2)cc1)C1=CCOC1=O (stereo partly drawn) | -54% (active)
CC1(C)CC[C@]2(c3nnc(-c4ccncc4)o3)CC[C@H]3C(=CC[C@H]4[C@@]3(C)CC[C@H]3C(C)(C)C(=O)CC[C@]43C)[C@@H]2C1 | 62.2%
N/C(=N\O)c1cn(C2OC(CO)C(O)C2O)c2ncnc(N)c12 (stereo not drawn) | -23.4% (active)
CC12CCC3C(CCC4CC(=O)/C(=C\O)CC43C)C1CCC(=O)O2 (stereo not drawn) | 108%
CCc1ccc(C(=Nc2ccc(N(C)C(=O)CN3CCN(C)CC3)cc2)c2c(O)[nH]c3ccc(C(=O)OC)cc23)cc1 | -75.6% (active)
COc1cc(/C=C/C(=O)N2CCN(C(=O)c3cc(OC)c(OC)c(OC)c3)CC2)ccc1OCCCOc1cc2c(cc1OC)C(=O)N1CCC[C@H]1C=N2 | -34.6% (active)
COc1cccc(-c2nc3sccn3c2-c2ccnc(NCCNC(=O)c3ccccc3)n2)c1 | 79.4%
CCOP(=O)(OCC)OC[C@]12CC[C@@H](C)[C@H](C)C1C1=CC[C@@H]3[C@@]4(C)CCCNC(C)(C)[C@@H]4CC[C@@]3(C)[C@]1(C)CC2 (stereo partly drawn) | -51% (active)
